APEX1 inh: blocks human APE1 abasic DNA cleavage; P27695; recombinant APE1, TAMRA/BHQ-2 abasic DNA cleavage fluorescence; Potency, µM (titrated, usually from 65.8 µM), for the others: at the highest dose activity change, negative = inhibition, most hits filed as inhibitors; hit rate 0.35% among 350,000;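 also: plate controls were vehicle for no effect and reference inhibitor for full effect; nearly all actives have a fitted effect of over 55% in size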
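Measures dequenching upon AP-site incision of a 5'-TAMRA/3'-BHQ-2 THF-containing duplex, 50 nM; human APE1 0.75 nM after 15 min room-temperature exposure to compound; kinetic three-point read at one-minute spacing.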
Pol kappa inh: inhibitors of human DNA polymerase kappa. AID 588579. purified Pol kappa, fluorescent DNA synthesis assay, 10 min. hit rate 0.53% among 400,000. Q9UBT6. Potency, µM (series often up to 107 µM), inactives show at the top dose activity, negative = inhibition, usual class: inhibitors; also: % is scaled to controls: 0 for no effect and ±100 for the full control effect
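Pol kappa 10 nM + cpd, 15 min RT; start w/ substrate 50 nM final; fluorescence kinetic read, 0 and 10 min. Neg ctrl: buffer, no enzyme.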
Pol iota inh: DNA polymerase iota (human) inhibition; Q9UNA4; Pol iota fluorescent replication assay, 10 min; Potency, µM (series often up to 115 µM), for the others: at the highest dose activity, negative = inhibition, actives largely listed as inhibitors; hit rate 1% among 390,000; AID 588590
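Fluorescent replication assay read twice, at 0 min and 10 min after adding 50 nM (final) substrate. Enzyme (10 nM) and compounds were first incubated 15 min at room temperature; enzyme-free buffer wells were negative controls.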
Pol beta inh: blocks human DNA polymerase beta activity; P06746; Pol beta primer extension/strand displacement, fluorescence kinetic; Potency, µM (doses to about 114 µM), for the others: at the highest dose activity change, negative = inhibition, usual class: inhibitors; hit rate 1.3% among 340,000; AID 485314; also: % is scaled to controls: 0 for no effect and ±100 for the full control effect
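Homogeneous kinetic assay of primer extension and strand displacement by 10 nM Pol beta, preincubated 15 min at room temperature with compound before 50 nM substrate (final) was added. Read at 0 and 10 min; four-parameter Hill fit.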
L3MBTL1 block: blocks human L3MBTL1; Q9Y468; AlphaScreen L3MBTL1–H3K9me1 peptide binding; Potency, µM (titrated, usually from 57.1 µM), inactives show at the highest dose activity, negative = inhibition, actives largely listed as inhibitors; hit rate 0.66% among 230,000; also: % is scaled to controls: 0 for no effect and ±100 for the full control effect; nearly all actives have a fitted effect of over 60% in size
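AlphaScreen assay: L3MBTL1 (50 nM final) was preincubated 30 min at room temperature with biotinylated H3(1-15)K9me1 peptide (75 nM final), then 30 min with library compounds; streptavidin donor and nickel chelate acceptor beads (10 ug/mL final) added, 30 min dark.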
Pol eta inh: inhibitors of human DNA polymerase eta; recombinant Pol eta, fluorescent DNA replication assay; hit rate 1.2% among 390,000; AID 588591; Potency, µM (titrated, usually from 114 µM), for inactives: at the highest dose activity change, negative = inhibition, actives largely listed as inhibitors; also: % is scaled to controls: 0 for no effect and ±100 for the full control effect
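Pol eta at 10 nM preincubated with compounds 15 min at room temperature; reaction started with fluorescent substrate (50 nM final) and read kinetically at 0 and 10 min.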
PGK validate: blocks T. brucei phosphoglycerate kinase; shares compounds with Pol kappa inh; hit rate 79% among 500; TbPGK coupled GAPDH assay, Kinase-Glo luminescence; Potency, µM (titrated, usually from 57.5 µM), inactives show at the highest dose activity change, negative = inhibition, most hits filed as inhibitors; also: % is scaled to controls: 0 for no effect and ±100 for the full control effect; nearly all actives have a fitted effect of over 65% in size
Target sequence (P07378 whole entry, looked up): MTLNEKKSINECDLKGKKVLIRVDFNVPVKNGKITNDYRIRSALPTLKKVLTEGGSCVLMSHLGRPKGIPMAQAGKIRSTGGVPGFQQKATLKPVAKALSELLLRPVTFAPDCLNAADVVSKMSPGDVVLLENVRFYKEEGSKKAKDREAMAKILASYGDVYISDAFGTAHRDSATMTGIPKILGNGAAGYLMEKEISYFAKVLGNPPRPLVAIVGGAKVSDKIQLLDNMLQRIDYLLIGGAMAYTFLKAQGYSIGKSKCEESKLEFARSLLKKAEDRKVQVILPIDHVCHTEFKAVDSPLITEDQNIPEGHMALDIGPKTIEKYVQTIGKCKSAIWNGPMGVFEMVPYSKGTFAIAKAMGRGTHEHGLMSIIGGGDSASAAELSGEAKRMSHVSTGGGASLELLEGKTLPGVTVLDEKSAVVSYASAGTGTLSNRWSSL
POLI cherry-pick: Human Pol iota inhibitor confirmatory assay | shares compounds with Pol kappa inh | Pol iota primer extension, TAMRA/BHQ fluorescence | Potency, µM, usual class: inhibitors | hit rate 77% among 1,500 | AID 720496
* marks the source's active call; other numbers are inactive results; [ ] = another dose, or the depositor's remark. Compounds with a hit are over-represented: about 2.5% of the library has one in this group of screens. Calls follow the shape of the dose curve; as a rule, active = well fitted curve in the direction sought with a large enough effect; inconclusive = small, poorly fitted or top-dose-only effect, or another doubt; inactive = no such curve, though single readings can be large; an effect the other way counts as inactive or inconclusive. Potency is read from the fitted curve at half-maximal effect.

Results for NC=O ?
APEX1 inh: 4%

How did CS(=O)(=O)N1CCC[C@@]2(CCN(c3ccccc3)C2)C1 do in these assays?
APEX1 inh: 3%; Pol kappa inh: 6%[60.1 µM]

How did COc1ccc(NC(=O)N2CCN(S(=O)(=O)c3ccc4c(ccn4C)c3)CC2)cc1OC do in these assays?
Pol kappa inh: 2%[60.1 µM]; Pol iota inh: 6%; Pol beta inh: -1%; Pol eta inh: -19%

How did O=C(CCN1C(=O)/C(=C/c2ccc(Cl)cc2)SC1=S)Nc1cccc(C(=O)O)c1 do in these assays?
APEX1 inh: inconclusive; Pol kappa inh: -15%; Pol iota inh: 50%; Pol beta inh: -10%; Pol eta inh: 89µM*; POLI cherry-pick: inconclusive

How did CC(=O)c1ccc2c(c1)C1C=CCC1C(C(=O)O)N2 (stereo not drawn) do in these assays?
APEX1 inh: inconclusive; Pol kappa inh: 3.5µM*; Pol iota inh: 1.6µM*; Pol beta inh: 32µM*; L3MBTL1 block: 1.3µM*; Pol eta inh: 1µM*; PGK validate: 9.2µM*

Results for CCOC(=O)CCCN1CC(O)=C(c2nc(-c3ccc(Cl)cc3)cs2)C1=N ?
APEX1 inh: -1%; Pol kappa inh: -19%; Pol iota inh: 106%; Pol beta inh: -28%; Pol eta inh: -9%

What do the screens show for `CN(C)CCC=C1c2ccccc2C(C)(C)c2ccccc21`?
Pol kappa inh: 2%[19.4 µM]

How did COc1ccc(C(=O)O/N=C(\C)c2ccccc2)cc1 do in these assays?
APEX1 inh: -1%; Pol kappa inh: -11%; Pol iota inh: -6%; Pol beta inh: 14%; L3MBTL1 block: 2%; Pol eta inh: -1%; PGK validate: 8.2µM*

How did CCC(=O)c1ccc(OCc2cn(CC(=O)c3ccc(O)cc3)nn2)cc1 do in these assays?
Pol kappa inh: 19%; Pol iota inh: inconclusive; Pol eta inh: -3%

How did Cc1cc2[nH]c3c4ccccc4nc(C)c3c2cc1C do in these assays?
Pol kappa inh: 79µM*; Pol iota inh: 14µM*; Pol eta inh: -19%; POLI cherry-pick: 42*

How did O=C(O)c1cc(N2C(=O)C=CC2=O)cc(N2C(=O)C=CC2=O)c1 do in these assays?
Pol kappa inh: 2.2µM*; Pol iota inh: 1.1µM*; Pol eta inh: 2.2µM*; PGK validate: inconclusive

Results for Cc1ccn(CC(=O)N2CCCC(N3CCN(c4cccc(C(F)(F)F)c4)CC3)C2)n1 (stereo not drawn) ?
Pol eta inh: -1%

How did O=C(Nc1ccc2c(c1)OCCO2)c1coc2ccccc2c1=O do in these assays?
APEX1 inh: 19%; Pol kappa inh: -4%; Pol iota inh: 6%; Pol beta inh: 41%; L3MBTL1 block: 10%; Pol eta inh: inconclusive; PGK validate: 4.1µM*

What do the screens show for `COc1ccc(-n2ccc(=O)c(C(=O)Nc3ccc(S(=O)(=O)Nc4nccs4)cc3)n2)cc1`?
APEX1 inh: 36%; Pol kappa inh: -13%; Pol iota inh: inconclusive; Pol beta inh: inconclusive; Pol eta inh: -15%

Results for Cc1ccc(O)c(N=Nc2ccccc2)n1 ?
APEX1 inh: 1%; Pol kappa inh: 6%[60.1 µM]; Pol iota inh: -9%[58.9 µM]; Pol beta inh: -13%[57.1 µM]; Pol eta inh: -2%[57.1 µM]; PGK validate: 15µM*

What do the screens show for `CCOc1ccc(/C=N/NC(=O)c2cc3c(OC)cccc3[nH]2)cc1`?
APEX1 inh: -28%; Pol kappa inh: -37%; Pol iota inh: 25µM*; Pol beta inh: 50µM*; Pol eta inh: inconclusive; POLI cherry-pick: inconclusive

How did O=C(N/N=C1\CCc2ccccc21)c1ccccc1Cl do in these assays?
APEX1 inh: 4%; Pol kappa inh: -13%; Pol iota inh: 50%; Pol beta inh: 15%; L3MBTL1 block: -3%; Pol eta inh: -16%

Results for C/C(=N/OC(=O)c1ccc(C)cc1)c1cccs1 ?
APEX1 inh: -2%; Pol kappa inh: -11%; Pol iota inh: 10%; Pol beta inh: -12%; L3MBTL1 block: 11%; Pol eta inh: -2%; PGK validate: 10µM*

Results for CCc1ccccc1NC(=O)CSc1nc(-c2cccc(Cl)c2)nc2c1Cc1c(CO)cnc(C)c1O2 ?
Pol kappa inh: -8%; Pol iota inh: -12%; Pol beta inh: 1%; Pol eta inh: 3%

What do the screens show for `CCN(CC)c1ccc2nc3ccccc3[n+](CC)c2c1`?
APEX1 inh: 5%; Pol kappa inh: -35%; Pol iota inh: inconclusive; Pol beta inh: inconclusive; L3MBTL1 block: 20µM*; Pol eta inh: inconclusive; PGK validate: 33µM*

Results for Cc1cc(C(=O)NCc2ccco2)c2ccccc2n1 ?
APEX1 inh: -5%; Pol kappa inh: -1%; Pol iota inh: 80%; Pol beta inh: -1%; Pol eta inh: -17%

Results for CCOc1ccccc1NC(=O)c1c(NC(=O)c2cccc(C)c2)sc2c1CCC2 ?
Pol kappa inh: -6%; Pol iota inh: 39%; Pol beta inh: 4%; Pol eta inh: -19%

What do the screens show for `Cc1ccc2nc(SCC(=O)Nc3ccc4c(c3)OCCO4)nc(=O)n2c1`?
APEX1 inh: 48%; Pol kappa inh: -11%; Pol iota inh: 63%; L3MBTL1 block: 27%; Pol eta inh: -1%

How did C[C@H](CO)N1C[C@H](C)[C@@H](CN(C)S(=O)(=O)c2cn(C)cn2)Oc2c(NS(=O)(=O)c3cn(C)cn3)cccc2C1=O do in these assays?
APEX1 inh: 6%; Pol kappa inh: -14%; Pol iota inh: 12%; L3MBTL1 block: -2%; Pol eta inh: -14%

How did NC(=O)c1nsc(C(=O)N(Cc2ccco2)C(C(=O)NCC2CCCO2)c2ccc(F)cc2)c1N (stereo not drawn) do in these assays?
APEX1 inh: 45%; Pol kappa inh: -2%; Pol iota inh: 20%; Pol beta inh: -22%; Pol eta inh: 10%
